PubChem BioAssay (EPA / NIEHS)
Results filed as inconclusive are left out. Calls of active or inactive are those of the source. Rule for the calls: active = hit-call score of the fitted dose curve at least 0.9, where 1 is the maximum; inconclusive = response in the unintended direction; inactive = score below 0.9.

What was measured:
[1] = TOX21_p53_BLA_p2_viability: Viability Assessment in the Tox21 HCT-116 p53 Agonism Beta-lactamase Assay, Phase 2 (AID 2283591);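 note: compound exposure lasted 16 h at 37 °C; actives lower the ATP signal meaning cytotoxicity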
Method in brief: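 HCT-116 p53-bla cells (4000/well) rested 5 h at 37C, then received compounds in DMSO (217-fold dilution) for 16 h at 37C, 5% CO2. After the CCF4 read, CellTiter-Glo was added; ATP luminescence was read after 30 min at room temperature.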

[2] = target: Cellular tumor antigen p53 (Homo sapiens) (UniProt P04637); assay: TOX21_p53_BLA_p2_ratio: Tox21 HCT-116 p53 Agonism Beta-lactamase Assay, Ratio, Phase 2 (AID 2283592)
Cellular tumor antigen p53 (Homo sapiens), sequence (P04637 whole entry, looked up): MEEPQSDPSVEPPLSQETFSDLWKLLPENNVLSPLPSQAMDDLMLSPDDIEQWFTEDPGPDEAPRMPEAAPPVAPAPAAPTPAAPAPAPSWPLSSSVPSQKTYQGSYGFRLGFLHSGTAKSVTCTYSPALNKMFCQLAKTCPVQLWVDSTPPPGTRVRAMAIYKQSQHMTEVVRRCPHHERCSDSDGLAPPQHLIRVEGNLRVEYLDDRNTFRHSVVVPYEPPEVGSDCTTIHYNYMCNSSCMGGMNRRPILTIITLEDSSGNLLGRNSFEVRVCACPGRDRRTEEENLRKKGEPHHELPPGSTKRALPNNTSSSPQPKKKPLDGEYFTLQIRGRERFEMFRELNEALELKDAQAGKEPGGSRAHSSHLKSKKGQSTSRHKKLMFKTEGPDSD
Method in brief: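 Plated HCT116 p53-bla cells (4000/well) received compound after 5 h, then 16 h at 37C/5% CO2. CCF4-AM added, 2 h RT. Ratio of 460 to 530 nm emission taken as the p53 reporter signal.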

[3] = TOX21_p53_BLA_p3_viability: Viability Assessment in the Tox21 HCT-116 p53 Agonism Beta-lactamase Assay, Phase 3 (AID 2283593);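 note: cells exposed to compound for 16 h before reading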
Method in brief: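 HCT-116 cells (4000/well) rested 5 h at 37C, then got DMSO compounds by pin tool (217-fold dilution) for 16 h at 37C, 5% CO2. After the bla read, CellTiter-Glo was added and luminescence read at 30 min, room temperature.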

[4] = target: Cellular tumor antigen p53 (Homo sapiens) (UniProt P04637); assay: TOX21_p53_BLA_p3_ratio: Tox21 HCT-116 p53 Agonism Beta-lactamase Assay, Ratio, Phase 3 (AID 2283596)
Method in brief: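 Cells were seeded at 4000/well, rested 5 h at 37C, then dosed with DMSO compound solutions (217-fold dilution) for 16 h. CCF4-AM substrate was loaded for 2 h at room temperature, and the 460/530 nm emission ratio was fitted for gain of signal versus DMSO.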

[5] = TOX21_p53_BLA_p4_viability: Viability Assessment in the Tox21 HCT-116 p53 Agonism Beta-lactamase Assay, Phase 4 (AID 2283597);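 note: hits lower the luminescence signal meaning cytotoxicity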
Method in brief: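 Readout: ATP luminescence (CellTiter-Glo), measured 30 min after reagent addition at RT. The reagent followed a 2 h CCF4-AM incubation, and the cells had been exposed to compound for 16 h at 37C.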

[6] = target: Cellular tumor antigen p53 (Homo sapiens) (UniProt P04637); assay: TOX21_p53_BLA_p5_ratio: Tox21 HCT-116 p53 Agonism Beta-lactamase Assay, Ratio, Phase 5 (AID 2283599)
Method in brief: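 HCT-116 cells carrying a p53-inducible beta-lactamase reporter were seeded at 4000 cells/well and dosed after 5 h with compound in DMSO (217-fold dilution). After 16 h at 37C, CCF4-AM substrate was added for 2 h, and the 460/530 nm emission ratio was scored as gain-of-signal versus DMSO.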

[7] = TOX21_p53_BLA_p5_viability: Viability Assessment in the Tox21 HCT-116 p53 Agonism Beta-lactamase Assay, Phase 5 (AID 2283600)
Method in brief: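 Workflow: seed 4000 cells per well, wait 5 h, add compounds (DMSO, 217-fold dilution), incubate 16 h, load CCF4-AM 2 h, add CellTiter-Glo, read luminescence after 30 min.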

[8] = target: Cellular tumor antigen p53 (Homo sapiens) (UniProt P04637); assay: TOX21_p53_BLA_p4_ratio: Tox21 HCT-116 p53 Agonism Beta-lactamase Assay, Ratio, Phase 4 (AID 2283601)
Method in brief: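 HCT116 cells carrying an inducible beta-lactamase reporter were plated at 4000 cells/well, rested 5 h, then exposed to compounds in DMSO (217-fold dilution) for 16 h at 37C. CCF4-AM substrate was loaded 2 h at room temperature; 460/530 nm emission ratio scored gain-of-signal versus DMSO.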

Measured: AC50

COc1cc(C(=O)NS(=O)(=O)c2ccccc2C)ccc1Cc1cn(C)c2ccc(NC(=O)OC3CCCC3)cc12
active: [1] 14.2 µM | [2] 7.01 µM | [3] 7.45 µM | [4] 8.2 µM | [5] 8.18 µM | [6] 12.9 µM | [7] 10.1 µM | [8] 9.98 µM

CCCC(C(=O)OCCN(CC)CC)(c1ccccc1)c1ccccc1
active: [5] 31.2 µM
inactive: all other assays above

C=C1CC[C@H](O)C/C1=C/C=C1\CCC[C@]2(C)[C@@H]([C@H](C)CCCC(C)(C)O)CC[C@@H]12
active: [1] 12.8 µM | [2] 19.2 µM | [3] 13.7 µM | [4] 27.6 µM | [5] 12.8 µM | [6] 23.2 µM | [7] 13.1 µM | [8] 18.6 µM

CC(=O)NCc1c(I)c(NC(C)=O)c(I)c(C(=O)O)c1I
inactive: all assays above

O=C(NOCC1CC1)c1ccc(F)c(F)c1Nc1ccc(I)cc1Cl
inactive: [1]
active: [2] 7.89 µM | [3] 23 µM | [4] 23.9 µM | [5] 23 µM | [6] 20.5 µM | [7] 19.7 µM | [8] 30.5 µM

O=C1c2ccccc2C(=O)C1c1ccc2ccccc2n1
inactive: all assays above

CCCC1([C@H](O)C/C=C/[C@H]2[C@H](O)CC(=O)[C@@H]2CCCCCCC(=O)OC)CCC1
active: [5] 36.3 µM
inactive: all other assays above

COc1cc2c(cc1OC)C(=O)C(CC1CCN(Cc3ccccc3)CC1)C2 (centres undefined)
inactive: all assays above

CN1CCN(c2cc3c(nn2)Oc2ccccc2N3C)CC1
inactive: all assays above

O=C(O)Cc1cn(-c2ccccc2)nc1-c1ccc(Cl)cc1
inactive: all assays above

O=c1cccccc1O
inactive: all assays above

Nc1nc(Cl)nc2c1ncn2[C@@H]1O[C@H](CO)[C@@H](O)[C@@H]1F
active: [2] 0.119 µM | [4] 0.117 µM | [6] 0.112 µM | [8] 0.155 µM
inactive: [1] | [3] | [5] | [7]

CON=C(C(=O)N[C@@H]1C(=O)N2C(C(=O)O)=C(COC(N)=O)CS[C@H]12)c1ccco1
inactive: all assays above

CO[Si](CCCNc1ccccc1)(OC)OC
inactive: all assays above

O=C(CS)Nc1ccccc1
inactive: all assays above

CCCCCCCCCCCCCC[n+]1ccc(C)cc1
active: [2] 20.1 µM | [4] 27.5 µM
inactive: all other assays above

COc1cc(N)c(Cl)cc1C(=O)NC1CCN(CCCOc2ccc(F)cc2)CC1OC (centres undefined)
inactive: all assays above

CN1[C@@H]2CC[C@H]1CC(OC(=O)C(O)c1ccccc1)C2 (some centres undefined)
inactive: all assays above

CCCCCCCCCCCCCCCCCCNC(=O)OC1CCN(C(=O)OC[C@H](COC(=O)N(Cc2cccc[n+]2CC)C(=O)c2ccccc2OC)OC)CC1
active: [5] 30.2 µM | [6] 35.7 µM | [8] 38.4 µM
inactive: all other assays above

CCN(CC)CCOc1ccc(Cc2ccccc2)cc1
active: [1] 42.2 µM | [5] 33.8 µM
inactive: all other assays above

CC[C@@]1(O)C(=O)OCc2c1cc1n(c2=O)Cc2cc3c([N+](=O)[O-])cccc3nc2-1
inactive: [1] | [7]
active: [2] 0.124 µM | [3] 0.685 µM | [4] 0.172 µM | [5] 0.654 µM | [6] 0.166 µM | [8] 0.166 µM

Cc1cc2nc(N)sc2cc1C
inactive: all assays above

CC1(S(=O)(=O)O)CC(=O)c2ccccc2C1=O (centres undefined)
active: [2] 34.5 µM | [4] 43.4 µM | [6] 36.7 µM
inactive: all other assays above

O=[N+]([O-])c1ccc(O)c2ncccc12
active: [5] 23 µM
inactive: all other assays above

O=S(=O)(O)Oc1ccc(C(c2ccc(OS(=O)(=O)O)cc2)c2ccccn2)cc1
inactive: all assays above

COc1cc2[nH]c(=O)[nH]c(=O)c2cc1OC
inactive: all assays above

COc1c(Br)cc(Br)c(C)c1Br
inactive: all assays above

O=C1c2ccccc2C(=O)C1(O)O
inactive: [7]
active: [1] 88.5 µM | [2] 31.8 µM | [3] 63.8 µM | [4] 22.8 µM | [5] 60.2 µM | [6] 29 µM | [8] 36.3 µM

CO[C@H]1/C=C/O[C@@]2(C)Oc3c(C)c(O)c4c(O)c(cc(O)c4c3C2=O)NC(=O)/C(C)=C\C=C\[C@H](C)[C@H](O)[C@@H](C)[C@@H](O)[C@@H](C)[C@H](OC(C)=O)[C@@H]1C
inactive: all assays above

NC(=O)c1ccccc1C(N)=O
active: [2] 72.7 µM | [6] 73.1 µM
inactive: all other assays above

CC(C)(C)OC(=O)N1C[C@@H](F)C[C@H]1C(=O)O
inactive: all assays above

O=C(c1ccc(O)cc1)c1ccc(O)c(O)c1O
inactive: all assays above

CC(NCCC(c1ccccc1)c1ccccc1)c1ccccc1 (centres undefined)
active: [1] 26.6 µM | [2] 33.9 µM | [5] 32.5 µM | [6] 35.8 µM | [8] 39.4 µM
inactive: [3] | [4] | [7]

Cc1cc(O)c(C(C)C)cc1Cl
inactive: all assays above

O=C(Nc1ccc(Cl)cc1)Nc1ccc(Cl)c(C(F)(F)F)c1
active: [1] 32.8 µM | [2] 5.23 µM | [4] 11.2 µM | [5] 33.1 µM | [6] 19.5 µM | [7] 39.6 µM | [8] 6.95 µM
inactive: [3]

COc1ccc(CN2CCN(C(c3ccc(F)cc3)c3ccc(F)cc3)CC2)c(OC)c1OC
active: [1] 23 µM | [3] 23 µM | [5] 23 µM
inactive: all other assays above

Cc1cnc(C(=O)O)c[n+]1[O-]
inactive: all assays above

CC1=C(/C=C/C(C)=C/C=C/C(C)=C\C=O)C(C)(C)CCC1
active: [1] 72.1 µM | [3] 64.9 µM | [4] 75.3 µM | [5] 80.9 µM | [6] 66.7 µM | [7] 74.6 µM
inactive: [2] | [8]

CO[C@H]1/C=C/O[C@@]2(C)Oc3c(C)c(O)c4c(O)c(c(/C=N/N5CCN(C6CCCC6)CC5)c(O)c4c3C2=O)NC(=O)/C(C)=C\C=C\[C@H](C)[C@H](O)[C@@H](C)[C@@H](O)[C@@H](C)[C@H](OC(C)=O)[C@@H]1C
active: [1] 33.8 µM | [2] 43.8 µM | [3] 35.3 µM | [4] 42.8 µM | [5] 37.2 µM | [6] 43.2 µM | [7] 42.8 µM | [8] 36.8 µM

N=C(N)c1ccc(OCCCOc2ccc(C(=N)N)cc2Br)c(Br)c1
inactive: all assays above

CCCCCCCC/C=C\CCCCCCCCOCCO
active: [1] 72.5 µM | [2] 96.6 µM | [3] 29.2 µM | [4] 80.3 µM | [5] 72.6 µM | [6] 56.2 µM | [7] 21.1 µM | [8] 105 µM

Cc1ccc2nc(N)[nH]c(=O)c2c1Sc1ccncc1
active: [2] 2.17 µM | [3] 3.66 µM | [4] 3.22 µM
inactive: all other assays above

COc1cc(C(=O)OCCCN2CCCN(CCCOC(=O)c3cc(OC)c(OC)c(OC)c3)CC2)cc(OC)c1OC
inactive: all assays above
